These results are taken from PubChem BioAssay AID1851 (National Center for Advancing Translational Sciences (NCATS), 2009).

“And” between values parts separate entries of the source, which are not always exact repeats. Equal values may be shown once. Among all 16,000 compounds or so, about 2,600 (16%) were called active. Not shown: some 20% with an inconclusive outcome. The call rests on the fitted dose curve; in most records, active means well fitted curve in the direction sought with a large enough effect; inconclusive means small, poorly fitted or top-dose-only effect, or effect the other way; inactive means no such curve, though single readings can be large or run the other way. These entries were drawn from the full list. Some structures have more than one record in an assay (separate samples or runs), and their calls can disagree.
On the % scale 0 is the no-effect control and ±100 the full control effect.

The target of the assay is Cytochrome P450 2D6 (Homo sapiens) (UniProt P10635). The assay is described as follows: Cytochrome panel assay with activity outcomes. Particulars: recombinant CYP, pro-luciferin dealkylation, luminescence, p450-cyp2d6; series mostly up to 57.1 µM.
Chain of Cytochrome P450 2D6 (Homo sapiens) (P10635 whole entry, looked up): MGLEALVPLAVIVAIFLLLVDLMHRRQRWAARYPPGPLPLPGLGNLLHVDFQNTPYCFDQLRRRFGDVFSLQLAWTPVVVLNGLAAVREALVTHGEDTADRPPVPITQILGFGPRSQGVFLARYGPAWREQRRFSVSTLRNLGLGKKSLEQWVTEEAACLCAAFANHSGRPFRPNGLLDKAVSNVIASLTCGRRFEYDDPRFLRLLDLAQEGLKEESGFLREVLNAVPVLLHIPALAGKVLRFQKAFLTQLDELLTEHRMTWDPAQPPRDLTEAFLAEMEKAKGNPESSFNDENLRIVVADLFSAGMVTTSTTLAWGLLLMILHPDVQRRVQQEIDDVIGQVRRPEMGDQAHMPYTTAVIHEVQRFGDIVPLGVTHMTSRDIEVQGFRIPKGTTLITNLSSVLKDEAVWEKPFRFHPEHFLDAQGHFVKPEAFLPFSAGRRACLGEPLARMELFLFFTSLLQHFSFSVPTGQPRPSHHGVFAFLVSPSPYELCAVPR
Broadly, the AC50 is the concentration giving half of the maximal activity seen. Regarding `Cc1c(NC(=O)C23CC4CC(CC(C)(C4)C2)C3)c(=O)n(-c2ccccc2)n1C`, the AC50 entry was “inactive”.
Regarding `Cc1cccc(NC(NC(=O)c2cccnc2)C(Cl)(Cl)Cl)c1` (stereo not given), the AC50 entry is “inactive”.
As for `CC(=O)N1CCN(c2nc(C)nc3sc4c(c23)CCC(C)C4)CC1` (stereo not given), the AC50 entry was “inactive”.
In the case of `Cc1ccc(OCC(=O)NNC(=O)CCc2ccccc2)cc1`, the AC50 entry was “inactive”.
Take `CC(C)(C)n1nc2c(c1NC(=O)c1ccc(S(=O)(=O)N3CCCCC3)cc1)CS(=O)C2` (stereo not given): the AC50 result is “inactive”.
`O=c1ccn(-c2cccc(C(F)(F)F)c2)nc1-c1ccn(-c2ccccc2F)n1`: the AC50 entry was “inactive”.
As to `Cc1cc2nc(C3CCCN(C(=S)Nc4ccccc4)C3)[nH]c2cc1C` (stereo not given), the AC50 result was “inactive”.
As for `COc1cccc(-c2ccc3ncnc(N(C)Cc4ccco4)c3c2)c1`, the half-maximal activity concentration (AC50) was 10 µM (active).
On to `COc1ccc(-c2cc(C(F)(F)F)nc(SCc3cccc(C(=O)O)c3)n2)cc1`, for which the AC50 result was “inactive”.
On the same count and under the same terms, for `CC(=O)N1CCC2(CCCN(c3ccccc3)C2)CC1` the value was “inactive”.
With `c1ccc(C2CCC(N3CCC(N4CCCCC4)CC3)CC2)cc1` (stereo not given), the AC50 is 14.1 µM (active).
Consider `Oc1ccccc1C(Sc1nc2ccccc2s1)Sc1nc2ccccc2s1`, for which the activity, negative = inhibition is -20.9% [at 11.4 µM] (inactive).
As to `O=C(O)C12CC3(C(=O)O)CC(C(=O)O)(CC(C(=O)O)(C1)C3=O)C2=O`, the activity, negative = inhibition was -4.61% [at 11.4 µM] (inactive).
On to `Cc1nc2cnc(Oc3ccccc3)nc2n(-c2ccccc2)c1=O`, for which the AC50 entry was “inactive”.
For the molecule `O=C(c1ccccc1)c1cc(F)c(N2CCOCC2)cc1Cl`, the AC50 result is “inactive”.
As to `O=S(=O)(c1ccccc1)N1CCC2(CCCN(c3ccccn3)C2)CC1`, the AC50 was 12.6 µM (active).
Turning to `N#CCCn1c(=O)c(-c2ccccc2)nc2cnc(Oc3cccc(Cl)c3)nc21`, the AC50 result was “inactive”.
As for `Cc1ccnc2nc(C(=O)OCC(=O)Nc3ccc4c(c3)OC(F)(F)O4)nn12`, the AC50 result is “inactive”.
As to `Cc1ccc(C(=O)NNC(=O)c2cc3cc4ccccc4nc3s2)cc1`, the AC50 result was “inactive”.
Turning to `c1ccc(-c2c3ccccc3nc3[nH]c4ccccc4c23)cc1`, the AC50 result was “inactive”.
For `CCC(=O)Nc1ccccc1C(=O)OCC(=O)c1ccccc1`, the AC50 entry was “inactive”.
Regarding `CCOc1[nH]n(-c2ccccc2)c(=O)c1C=Nc1ccc(Cl)cc1`, the AC50 result was “inactive”.
In the case of `Cc1cccc(Nc2ccccc2C(=O)OCC(=O)NCc2ccco2)c1C`, the AC50 result is “inactive”.
As for `Cc1nc(Oc2ccc(Cl)cc2)c2oc3ccccc3c2n1`, the AC50 result is “inactive”.
As for `OCCN1CCN(c2nc(N3CCCCC3)nc(N3CCCCC3)n2)CC1`, the AC50 result was “inactive”.
Same read-out and setting: for `CC(=O)N=c1sc(S(N)(=O)=O)nn1C` the value was “inactive”; for `Cc1cccc(OCCCC(=O)Nc2ccc(N3CCCCC3)cc2)c1`, 0.891 µM (active).
The same measure, in the same setting: for `O=c1cnc2cnc(Nc3ccccc3)nc2n1C[C@H]1CCCO1` the value was “inactive”; for `CS(=O)(=O)Nc1cccc(-c2ccc3ncnc(N4CCOCC4)c3c2)c1`, “inactive”; for `CNc1oc(C)nc1S(=O)(=O)c1ccc(C)cc1`, “inactive”.
`OC(COCc1ccccc1)Cn1cnc2ccccc21` (stereo not given): the AC50 is 14.1 µM (active).
With `Cc1noc(C)c1C(=O)N1CCC[C@@]2(CCN(C(=O)Nc3cccc(F)c3)C2)C1`, the AC50 result was “inactive”.
As to `CN(C)C(=O)c1ccc(-n2nc(C(F)(F)F)c3c2CCCC3)cc1`, the AC50 is 8.91 µM (active).
In the case of `C=CCSc1nc(Oc2ccccc2)c2sccc2n1`, the AC50 result was “inactive”.
`NC(=NCCCCCCN=C(N)/N=C(\N)Nc1ccc(Cl)cc1)/N=C(\N)Nc1ccc(Cl)cc1`: the AC50 was 7.94 µM (active).
On the same count and under the same terms, for `CCCCN1C(=O)CCC(C(=O)O)C1c1ccccc1` (stereo not given) the value was “inactive”.
With `O=C(CN(Cc1ccccc1Cl)C(=O)c1ccc(CN2CCOCC2)o1)NCC1CCCO1` (stereo not given), the AC50 was 7.08 µM (active).
On to `Oc1cc(O)c2c(c1)O[C@H](c1ccc(O)c(O)c1)[C@H](O)C2`, for which the AC50 result was “inactive”.
In the case of `CCCN[C@@H](C)C(=O)Nc1c(C)csc1C(=O)OC`, the AC50 result was “inactive”.
Consider `COc1ccc([C@@H]2CNC(=O)C2)cc1OC1CCCC1`, for which the AC50 result was “inactive”.
Turning to `Cc1nc2cnc(N3CCOCC3)nc2n(C)c1=O`, the AC50 result was “inactive”.
On the same count and under the same terms, next, `O=C(c1cc(C(F)(F)F)cc(C(F)(F)F)c1)N1CCC2(CCCN(Cc3nccs3)C2)CC1`: “inactive”; `CCC(CC)c1nnc(NC(=O)COc2ccc3c(C)cc(=O)oc3c2)s1`: “inactive”; `CCCCCCN(CCCCCC)C(=O)Cc1c(-c2ccc(F)cc2)[nH]c2ccccc12`: “inactive”.
`CCOc1ccc(N2CC(C(=O)NCc3cccc(C)c3)CC2=O)cc1` (stereo not given): the AC50 entry is “inactive”.
Turning to `CCc1noc(C)c1C(=O)Nc1nc(-c2cc(C)ccc2C)c(C)s1`, the AC50 result is “inactive”.
Take `CC(=O)NCCNc1cc(-c2ccccc2C)ncn1`: the AC50 entry is “inactive”.
Regarding `CO[C@H]1COC(=O)[C@H]2CCCN2C(=O)C/C=C\[C@@H](C)[C@H](OC)COC(=O)C/C=C\[C@@H]1C`, the activity, negative = inhibition was -7.59% [at 11.4 µM] (inactive).
In the case of `O=C(NCCNc1ccc([N+](=O)[O-])cc1)c1ccccc1Br`, the concentration at half-maximal activity (AC50) was 11.2 µM (active).
With `CN(C)Cc1ccccc1-c1cc(N(C)C)ncn1`, the AC50 is 1.26 µM (active).
For the molecule `COC(=O)C1C(=O)C2=C(CC1C)NC(=O)CC2c1cccc(C)c1` (stereo not given), the AC50 entry was “inactive”.
Regarding `O=C(Nc1cccc(Cl)c1)Nn1cnnc1`, the activity, negative = inhibition was 8.42% [at 11.4 µM] (inactive).
On to `COc1ccc(CCNC(=O)c2ccc3c(=O)n(Cc4ccco4)c(=S)[nH]c3c2)cc1OC`, for which the AC50 entry is “inactive”.
`CN1CCN(c2ncc3nc(-c4cn(C)c5ccccc45)c(=O)n(-c4ccccc4)c3n2)CC1`: the AC50 entry was “inactive”.
As to `C=C(CC)C(=O)c1ccc(OCC(=O)O)c(Cl)c1Cl`, the AC50 result is “inactive”.
`CC(C)(CO)[C@H](O)C(=O)NCCCO`: the AC50 entry was “inactive”.
For `C/C(CCN1CCc2nc(-c3ccccc3)c(-c3ccccc3)cc2C1)=N\OC[C@@H](C)[C@H](OCc1ccccc1)C(C)C`, the activity, negative = inhibition is 13.5% [at 11.4 µM] (inactive).
As for `CC(C)(C)NC(=O)C(=O)N/N=C/c1ccc(Br)cc1`, the AC50 entry is “inactive”.
With `O=C(c1cc(C(F)(F)F)cc(C(F)(F)F)c1)N1CCC2(CC1)CN(Cc1ccccc1)C2`, the AC50 result was “inactive”.
Same read-out and setting: for `CC[n+]1c(P(=O)([O-])c2ccccc2)[nH]c2ccccc21` the value was “inactive”; for `COc1ccc(-n2c(=O)c(-c3ccccc3)nc3cnc(N4CCNCC4)nc32)cc1`, “inactive”.
As for `OC(Cc1nc2ccccc2[nH]1)c1ccccc1Cl` (stereo not given), the AC50 is 1.12 µM (active).
In the case of `CCN1CCN(c2nc(-c3ccccn3)nc3ccccc23)CC1`, the AC50 entry was “inactive”.
On to `COc1ccc(CNC(C)(C)C)cc1Cl`, for which the AC50 result was “inactive”.
`c1ccc2c(c1)C(=Nc1ccc(N=C3c4ccccc4-c4ccccc43)cc1)c1ccccc1-2`: the activity, negative = inhibition was -8.16% [at 11.4 µM] (inactive).
On the same count and under the same terms, next, `O=C(O)CC[C@@H](C(=O)O)N1C(=O)[C@@H]2[C@@H]3CC[C@H](C3)[C@@H]2C1=O`: 13.3% [at 11.4 µM] (inactive).
As for `CC(=O)Oc1cc(C(F)(F)F)ccc1C(=O)O`, the AC50 result is “inactive”.
As to `Cc1ccc(S(=O)(=O)N[C@H]2COC(=O)C/C=C\[C@@H](C)COC(=O)C/C=C\[C@@H]2C)cc1`, the activity, negative = inhibition was 15.5% [at 11.4 µM] (inactive) and -2.8% [at 11.4 µM] (inactive).
The same measure, in the same setting: for `COC(=O)[C@@H]1CC[C@H](C)[C@@H](c2ccc(C)cc2)N1C(=O)c1ccc(/C=N\O[C@@H]2O[C@H](COC(C)=O)[C@H](OC(C)=O)[C@H](OC(C)=O)[C@H]2OC(C)=O)cc1` the value was -6.2% [at 11.4 µM] (inactive).
For `Cc1ccc(OCC(=O)NNC(=O)c2cc3ccccc3o2)cc1C`, the AC50 entry is “inactive”.
The same measure, in the same setting: for `Cc1nnc(SCC2=C(C(=O)O)N3C(=O)[C@@H](NC(=O)Cn4cnnn4)[C@@H]3SC2)s1` the value was “inactive”; for `O=S(=O)(NCc1cn2ccsc2n1)c1ccc(Oc2ccccc2)cc1`, “inactive”; for `CN1CCN(c2ccc([N+](=O)[O-])cc2S(=O)(=O)N2CCOCC2)CC1`, “inactive”.
On the same count and under the same terms, for `C[C@H](NC(=O)Cn1cncn1)c1ccccc1` the value was “inactive”; for `c1csc(CNc2nc(-c3ccc4c(c3)OCO4)nc3ccccc23)c1`, 10 µM (active); for `CS(=O)(=O)N1CCC[C@@]2(CCN(c3ncccn3)C2)C1`, “inactive”.
For the molecule `CC1=NS(=O)(=O)c2cc(Cl)ccc2N1`, the AC50 result was “inactive and 7.94 µM (active)”.
Take `CC(CCc1ccccc1)NC(=O)C(=O)NCCO` (stereo not given): the AC50 entry was “inactive”.
Regarding `CC(C)(C)NC(=O)C(c1ccccn1)N(C(=O)C1CSC(=O)C1)c1ccc(F)cc1` (stereo not given), the AC50 result was “inactive”.
For the molecule `Cc1[nH]nc(-c2ccc(O)cc2O)c1-c1ccc(Cl)cc1`, the AC50 was 3.55 µM (active).
Turning to `O=C(NCCN1CCCCC1)c1ccc(I)cc1`, the concentration at half-maximal activity (AC50) was 10 µM (active).
For the molecule `Cc1ccc(CN(C(=O)c2cc3ccccc3oc2=O)C2CCS(=O)(=O)C2)cc1` (stereo not given), the AC50 result was “inactive”.
With `Fc1ccccc1NC(=S)NCCc1ccccc1`, the AC50 was 15.8 µM (active).
Same read-out and setting: next, `Cn1c(-c2sccc2OCc2ccccc2)n[nH]c1=S`: “inactive”.
Same read-out and setting: for `Cc1ccc(C(=O)/C=C2\NCC(C)NC2=O)cc1` (stereo not given) the value was “inactive”; for `CCN(CC)CCOc1ccc(/C(=C(\Cl)c2ccccc2)c2ccccc2)cc1`, 5.01 µM (active).
The same measure, in the same setting: for `Oc1oc(-c2ccccc2)nc1C=Nc1ccccc1` the value was “inactive”; for `Cc1ccc[n+](CC(=O)c2cc3ccccc3oc2=O)c1`, “inactive”.
`COC(=O)c1ccc(OCC2c3cc(OC)c(OC)cc3CCN2C(=O)C2CC2)cc1` (stereo not given): the AC50 result was “inactive”.
Consider `N[C@@H](Cc1cccc([N+](=O)[O-])c1)C(=O)O`, for which the activity, negative = inhibition was 1.07% [at 11.4 µM] (inactive).
As to `CC(C)=C[C@H]1[C@@H](C(=O)Oc2ccccc2C(C)C)C1(C)C`, the activity, negative = inhibition was 0.868% [at 11.4 µM] (inactive).
`O=C(NNS(=O)(=O)c1ccc(Cl)cc1)c1cnn(-c2ccccc2)c1-n1cccc1`: the AC50 is 2 µM (active).
`CCOC(=O)c1ccc(NC(=O)COc2ccccc2OC)cc1`: the AC50 result is “inactive”.
`CSc1nsc(/C=C/Nc2ccc(Cl)cc2)c1C#N`: the AC50 result was “inactive”.
On the same count and under the same terms, for `CCCC[C@H](CC)CN1CN(C[C@@H](CC)CCCC)CC(C)(N)C1` the value was 1.26 µM (active).
With `N#C/C(=C/c1cccc(C(F)(F)F)c1)c1nc(CCN2C(=O)c3ccccc3C2=O)cs1`, the AC50 result is “inactive”.
As to `C[C@@H](CN1c2ccccc2Sc2ccccc21)N(C)C`, the AC50 is 2 µM (active) and 316 nM (active).
Still for that read-out and setting: next, `COc1cccc(OCC(=O)NN=C2c3ccccc3-c3ccccc32)c1`: “inactive”.
Take `C=CCSc1ncccc1C(=O)NCc1ccc(C)cc1`: the AC50 entry is “inactive”.
Turning to `CCNC(=S)NNC(=O)Cc1ccccc1`, the AC50 entry is “inactive”.
